Screening results deposited in PubChem BioAssay by National Center for Advancing Translational Sciences (NCATS).
Rows were chosen to be rich in hits. Some 1.8% of all compounds tested hit in one or more screens of this group.
GLP1R ag – GLP-1 receptor (human) agonism; Potency, µM (series often up to 45.6 µM), without a hit: at the top dose activation, most hits filed as activators; HEK293 GLP-1R CRE-luciferase, luminescence, 4-6 h; cells express a hypersensitive GLP-1R form; AID 624172; P43220; 380,000 tested, 0.007% active; also: % of control where 0% means no effect
Target sequence (P43220 whole entry, looked up): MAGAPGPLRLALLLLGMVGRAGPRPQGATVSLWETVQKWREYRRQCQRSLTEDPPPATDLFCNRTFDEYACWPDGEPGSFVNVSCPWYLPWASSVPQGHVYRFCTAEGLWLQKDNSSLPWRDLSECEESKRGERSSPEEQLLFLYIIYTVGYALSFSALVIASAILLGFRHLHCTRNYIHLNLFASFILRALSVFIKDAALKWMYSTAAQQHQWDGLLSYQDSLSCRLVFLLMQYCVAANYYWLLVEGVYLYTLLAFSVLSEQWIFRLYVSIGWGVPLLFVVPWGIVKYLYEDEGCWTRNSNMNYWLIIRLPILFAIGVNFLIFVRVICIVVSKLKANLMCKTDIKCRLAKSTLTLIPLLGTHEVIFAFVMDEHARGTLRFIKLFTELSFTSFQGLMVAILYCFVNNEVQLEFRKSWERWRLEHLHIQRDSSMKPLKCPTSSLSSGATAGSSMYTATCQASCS
RGS4 inhibitor – human RGS4 inhibition; P49798; Potency, µM (top dose mostly 114 µM), for the others: at the top dose activity change, negative = inhibition, hits mostly inhibitors; Transcreener GDP fluorescence polarization, RGS4-accelerated GTP hydrolysis; 390,000 tested, 0.039% active; also: % is scaled to controls: 0 for no effect and ±100 for the full control effect; nearly all actives have a fitted effect of over 75% in size
Target sequence (P49798 whole entry, looked up): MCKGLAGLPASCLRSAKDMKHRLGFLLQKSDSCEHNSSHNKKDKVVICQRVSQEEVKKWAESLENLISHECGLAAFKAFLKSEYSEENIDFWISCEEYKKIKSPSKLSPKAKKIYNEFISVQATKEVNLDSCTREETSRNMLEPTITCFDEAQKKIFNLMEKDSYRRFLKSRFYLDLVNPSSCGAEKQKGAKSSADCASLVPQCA
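MLSMR compounds (23 nl, pin-transferred) preincubated 10 min at room temperature with a 500nM (2x) first reagent, then RGS4 at 900nM (2x) plus Transcreener GDP mix added; fluorescence polarization (620/688 nm) read before and after 90 min at 30 °C.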
HEK293 tox – cytotoxic in the GLP-1 receptor inverse agonist counter-screen | HEK293 cAMP-luciferase reporter cells, luminescence, 24 h | Potency, µM (series often up to 38.3 µM), inactives show at the top dose activity change, negative = inhibition, hits mostly inhibitors | 410,000 tested, 0.13% active | AID 624418;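 also: loss of luciferase light is scored as toxicity; % is scaled to controls: 0 for no effect and ±100 for the full control effect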
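Seeding density was 200 cells/uL; after overnight-length (12 h) culture, 23 nL compounds went on for 24 h at 37 °C. Readout used a luciferase detection reagent, luminescence taken after 12 min at room temperature.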
PTHR1 agonist – activates the human parathyroid hormone receptor PTHR1. HEK293 GP2 PTHR1 cells, GloSensor cAMP luminescence, 1 h. Potency, µM (highest dose often 115 µM), without a hit: at the highest dose activation, hits mostly activators. 410,000 tested, 0.075% active. AID 743266; also: nearly all actives have a fitted effect of over 55% in size
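HEK-293-derived GP2 cells expressing PTHR1 and a GloSensor cAMP reporter, 3,000/well, plated overnight, given luciferin plus IBMX (each 0.5 mM as added) for 1 h at 37 °C, then compound for 1 h at 37 °C. Luminescence was read after 15 min at room temperature.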
GCN5L2 inh – blocks human GCN5L2 histone acetyltransferase; GCN5L2 HAT assay, ThioGlo1 CoA-SH fluorescence; Potency, µM (titrated, usually from 58.9 µM), for the others: top-dose activity change, negative = inhibition, usual class: inhibitors; 390,000 tested, 0.21% active; AID 504327; also: % is scaled to controls: 0 for no effect and ±100 for the full control effect
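qHTS, 1536-well. 20nM enzyme, pH 7.5 HEPES/EDTA/Tween-20 buffer; 15 min compound preinc., RT. Start: 75uM H3(1-25), 70uM AcCoA, 50uM ThioGlo1. Read Ex340/Em540 at t=0 (autofluorescence flag) and t=20 min.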
GLP-1R inv ag – inverse agonists of human GLP-1 receptor. 410,000 tested, 1.6% active. P43220. Potency, µM (titrated, usually from 38.3 µM), without a hit: at the highest dose activity change, negative = inhibition, most hits filed as inhibitors. HEK293 GLP-1R CRE-luciferase, luminescence, 24 h; GLP-1R form is constitutively active; also: % is scaled to controls: 0 for no effect and ±100 for the full control effect; nearly all actives have a fitted effect of over 55% in size
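Seeding at 200 cells/uL, 12 h culture, 24 hr compound treatment, then luciferase reagent and a luminescence read; cells are HEK293 stably expressing a constitutively active GLP-1R plus cAMP-responsive luciferase.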
Numbers without * were called inactive; i = inactive; ? = inconclusive; . = no result given; [ ] = another dose, or the depositor's remark. Calls follow the shape of the dose curve; as a rule, active = well fitted curve in the direction sought with a large enough effect; inconclusive = small, poorly fitted or top-dose-only effect, or another doubt; inactive = no such curve, though single readings can be large; an effect the other way counts as inactive or inconclusive. Potency is read from the fitted curve at half-maximal effect.

SMILES	GLP1R ag	RGS4 inhibitor	HEK293 tox	PTHR1 agonist	GCN5L2 inh	GLP-1R inv ag
O=C1CSc2ccccc2N1Cc1ccccc1F	5%	-15%	-2%	i	-7%	-19%
Cc1ccc(C23CC4CC(CC(NC(=O)NCCN(C)C)(C4)C2)C3)cc1	-5%	-10%	?	i	4%	?
COc1ccccc1N(C)S(=O)(=O)c1ccc(C(=O)OCC(=O)N(C)c2ccccc2)cc1	5%	-4%	-1%	i	-1%	3.2µM*
CC(C)c1ccccc1NC(=O)c1cccc(NC(=O)c2ccccc2)c1	1%	-23%	-13%	i	-3%	10µM*
CC1=C(c2ccc(C)cc2)S(=O)(=O)NC1=NCCCN1CCN(c2ccc(F)cc2)CC1	.	-4%	-11%	i	-5%	11µM*
COc1c(OC(C)=O)ccc(/C=C/c2ccc3cccc(OCc4ccccc4)c3n2)c1[N+](=O)[O-]	-13%	9%	?	i	-6%	5µM*
COc1ccccc1/C=C/C(=O)c1cc(Br)ccc1OC(=O)c1ccco1	-13%	?	?	-20%[57.5 µM]	.	5µM*
CCOC(=O)[C@]12CCCC=C1N(Cc1cccc3ccccc13)C(=O)[C@H](CC(=O)N1CCSCC1)C2	2%	.	0%	-13%	.	?
CCOC(=O)C1CCCN(C(=O)CNC(=O)Cn2ccc3ccccc3c2=O)C1 (stereo not given)	0%	-14%[56.9 µM]	-7%	-2%[57.5 µM]	-2%	-8%
COC(=O)CNC(c1ccccc1)c1cc(Br)ccc1NC(=O)OCc1ccccc1 (stereo not given)	-3%	-24%	5%	-6%	-12%	4µM*
O=C(COc1ccc2c(c1)oc(=O)c1ccccc12)N[C@@H](Cc1c[nH]c2ccccc12)C(=O)O	-2%	3%	2%	-19%	25µM*	-9%
CC(Cc1ccc(O)c(O)c1)C(C)Cc1ccc(O)c(O)c1 (stereo not given)	7%	-29%	-11%	-30%	.	-24%
COc1ccc(C2CC(=O)N3CN(c4ccc(C)c(Cl)c4)CSC3=C2C#N)cc1 (stereo not given)	10%	?	-11%	i	28µM*	-8%
CC(=O)N1CCCc2cc(S(=O)(=O)N(C)CC(=O)Nc3cccc(Cl)c3C)ccc21	.	8%	-11%	-32%	0%	-15%
O=C(Oc1cccc(/C=N/Nc2nc(Nc3ccccc3)nc(N3CCOCC3)n2)c1)c1ccco1	-4%	-15%	28%	i	-11%	1.8µM*
Cc1ccc(CNC(=O)CN(c2ccc(Cl)cc2Cl)S(=O)(=O)c2ccccc2)cc1	.	28%	-10%	i	-13%	10µM*
CNc1nc(SCc2ccccc2Cl)nc2c1CCCC2	2%	19%	-17%	-4%[57.5 µM]	-9%	10µM*
O=C(c1ccc(S(=O)(=O)Cc2cc(F)ccc2F)c([N+](=O)[O-])c1)N1CCCC1	-4%	-24%	?	i	-4%	8.9µM*
O=C(CN1C(=O)c2cccc3cccc(c23)C1=O)N1CCCCCC1	-2%	32%	-12%	-8%[57.5 µM]	-3%	7.9µM*
O=C(Cc1ccccc1)c1c[nH]c(C(=O)NCCCN2CCOCC2)c1	4%	-31%	2%	-28%	-20%	-12%
COc1cccc(-c2ccc(NC(=O)C3CCCN(Cc4cccc(C)n4)C3)cc2)c1 (stereo not given)	17%	.	?	i	.	?
Cc1ccc([N+](=O)[O-])cc1NC(=O)CN(C(=O)c1ccccc1Cl)C1CCCCC1	-12%	-24%	-30%	i	-17%	10µM*
COc1ccc(CCNC(=O)c2c[nH]n3c(=O)c(Cc4ccccc4Cl)c(C)nc23)cc1OC	.	-17%	-20%	-61%	28µM*	?
Cc1[nH]c(=S)[nH]c(=O)c1Cc1c(O)ccc2ccccc12	-3%	-42%	12%	-58%	.	27%
COc1ccc(C(O)c2nc(-c3ccc(F)c(Cl)c3)cs2)cc1 (stereo not given)	27%	.	1%	-16%	.	-22%
SMILES	GLP1R ag	RGS4 inhibitor	HEK293 tox	PTHR1 agonist	GCN5L2 inh	GLP-1R inv ag
O=C(NCc1ccncc1)c1ccc(Cl)c(S(=O)(=O)N2CCCCC2)c1	0%	-22%	0%	-19%	-3%	-16%
O=C(Nc1cccc2cccnc12)OCc1ccccc1	.	22%	.	.	.	.
CCOc1ccc(OCCNC(=O)c2cc(C3CC3)nc3c2cnn3C(C)C)cc1	1%	-19%	-10%	-37%	-11%	8.9µM*
COc1ccc2nc(N3C(=O)CNC3=S)sc2c1	0%	-18%	7.9µM*	-15%	-14%	?
O=C(NC1CCCC1)C(c1ccccc1F)N(C(=O)c1ccco1)C1CCCC1 (stereo not given)	-9%	8%	-16%	i	-5%	?
COc1cc(SC)ccc1C(=O)Nc1ncc(C)s1	-16%	3%[56.9 µM]	-14%	-9%	-13%	10µM*
Cc1c(C(=O)OC2CCCCC2)[nH]c2c1C(=O)CC(c1ccccc1Cl)C2 (stereo not given)	.	-5%	-11%	-3%	-5%	?
CCOC(=O)[C@H](CCc1ccccc1)N[C@@H](C)C(=O)N(CC(=O)O)C1Cc2ccccc2C1	-6%	.	.	.	.	.
Cc1ccc(-n2c(=O)c3ccc(C(=O)NCc4ccccc4Cl)cc3n(CC(=O)Nc3cccc(F)c3)c2=O)cc1	-6%	-16%	-4%	i	-1%	11%
O=C(C1CCCN(Cc2ccccc2C(F)(F)F)C1)N1CCCCC1 (stereo not given)	-2%	-2%	-6%	i	1µM*	?
CCOC(=O)C1CCC(CN(Cc2ccc(Cl)cc2)S(=O)(=O)c2cc(Cl)cc(Cl)c2)CC1 (stereo not given)	.	-12%	23%	-8%	-5%	-3%
Cc1ccc(-c2nc(CS(=O)(=O)CC(=O)N3CCN(c4ccccc4)CC3)c(C)o2)cc1	.	-8%	-10%	-31%	-3%	?
C=C[C@]1(C)C[C@@H](OC(=O)CO)[C@]2(C)C(C)CC[C@]3(CCC(=O)[C@H]32)[C@@H](C)[C@@H]1O (stereo not given in full)	0%	.	.	.	.	.
CN(CC(=O)Nc1ccc(N2CCOCC2)cc1)CC(=O)Nc1ccc(Cl)cc1[N+](=O)[O-]	?	-30%	-3%	i	1%	159%
COc1ccc(-c2cc(C3C4C=CCCC4(C)C(=O)N3Cc3ccccc3)ccc2F)cc1 (stereo not given)	.	6%	.	.	.	.
O=C(c1cc(C(F)(F)F)cc(C(F)(F)F)c1)N1CCC2(CC1)CCN(c1ccccc1)CC2	.	.	.	.	-5%	.
Cc1ccnc(NC(=O)/C=C/c2ccccc2Cl)c1	0%	3%	5%	-27%	2%	10µM*
